System: Vero E6 infected with SARS-CoV-2
Assay: inhibition of SARS-CoV-2 cytopathic effect; higher = more antiviral protection, active = above 15
Settings: 8.33 nM; 48 h

Compound	inhibition of SARS-CoV-2 cytopathic effect
Cn1c(CNc2ccc(C(=N)N)cc2)nc2cc(C(=O)N(CCC(=O)O)c3ccccn3)ccc21 [dabigatran]	1.73% (inactive)
COC(=O)N/N=C/c1c[n+]([O-])c2ccccc2[n+]1[O-] [carbadox]	-0.55% (inactive)
Clc1ccc2nsnc2c1NC1=NCCN1 [tizanidine]	4.56% (inactive)
COc1cc2c(NC3CCN(C)CC3)nc(N3CCCN(C)CC3)nc2cc1OCCCN(C)C	3.22% (inactive)
C/C=C1/[C@H](O[C@@H]2O[C@H](CO)[C@@H](O)[C@H](O)[C@H]2O)OC=C(C(=O)OC)[C@H]1CC(=O)OCCc1ccc(O)c(O)c1 [oleuropein]	-0.2% (inactive)
CS(=O)(=O)c1ccc(Oc2cc(F)cc(C#N)c2)c2c1[C@H](O)C(F)(F)C2	2.61% (inactive)
FC(F)(F)Oc1ccc2nc(-c3ccc(OCCOCCOc4ccc(-c5nc6ccc(OC(F)(F)F)cc6[nH]5)nc4)cn3)[nH]c2c1	1.44% (inactive)
O=C(NN1C(=O)[C@@H]2[C@@H]3C=C[C@@H]([C@H]4C[C@@H]34)[C@@H]2C1=O)c1ccc(C(F)(F)F)cc1 [tecovirimat]	2.44% (inactive)
C=C1CC[C@H](O)C/C1=C/C=C1\CCC[C@]2(C)[C@@H]([C@H](C)CCCC(C)(C)O)CC[C@@H]12 [calcifediol]	-2.15% (inactive)
CCNC(=O)CC[C@H](N)C(=O)O [L-theanine]	-3.55% (inactive)
COc1ccc(CC(C)NCC(O)c2ccc(O)c(NC=O)c2)cc1 (stereo unspecified) [formoterol]	2.33% (inactive)
CNC(=O)[C@@H](Cc1ccccc1)N(C)C(=O)[C@@H](Cc1ccc2ccccc2c1)N(C)C(=O)/C=C/CC(C)(C)N [tabimorelin]	-0.49% (inactive)
CC(C)OC(=O)CNC(=O)[C@H](CS)NC(=O)CC[C@H](N)C(=O)O [glutathione-monoisopropyl-ester]	2.43% (inactive)
COc1cn(-c2ccc(-n3cccn3)cc2F)nc(-c2ccnn2-c2ccccc2)c1=O	3.16% (inactive)
S=C(S)N1CCCC1 [pyrrolidine-dithiocarbamate]	4.55% (inactive)
O[C@H]1CC[C@H](Nc2ncc3nc(Nc4c(F)cc(F)cc4F)n([C@H]4CCOC4)c3n2)CC1	2.79% (inactive)

Compound	inhibition of SARS-CoV-2 cytopathic effect
COc1ccccc1C(=O)Nc1cccc(NC(=O)c2cccc(C)c2)c1	2.12% (inactive)
CN(C)CC(c1ccc(O)cc1)C1(O)CCCCC1 (stereo unspecified) [desvenlafaxine]	3.55% (inactive)
CC(C)NC(=O)N1CC[C@H](NC2=Nc3cc(F)ccc3N(CC(F)F)c3ccc(Cl)cc32)C1	0.15% (inactive)
[O-][n+]1ccccc1[S-].[O-][n+]1ccccc1[S-].[Zn+2] [pyrithione-zinc]	0.32% (inactive)
CCOc1cc([C@@H](CS(C)(=O)=O)N2C(=O)c3cccc(NC(C)=O)c3C2=O)ccc1OC [apremilast]	-0.67% (inactive)
C/C=C/c1cc(OC)c(OC)cc1OC [alpha-asarone]	0.62% (inactive)
CN(C)CC[C@H](CSc1ccccc1)Nc1ccc(S(=O)(=O)NC(=O)c2ccc(N3CCN(Cc4ccccc4-c4ccc(Cl)cc4)CC3)cc2)cc1[N+](=O)[O-]	-0.39% (inactive)
CC(C)(C)NCC(O)c1cc(O)cc(O)c1 (stereo unspecified)	-0.61% (inactive)
C[C@]12CC[C@H]3[C@@H](CC[C@@]45O[C@@H]4C(O)=C(C#N)C[C@]35C)[C@@H]1CC[C@@H]2O [trilostane]	-0.28% (inactive)
O=C1CN(/N=C/c2ccc(-c3ccc([N+](=O)[O-])cc3)o2)C(=O)N1 [dantrolene]	0.6% (inactive)
CCCCn1c(-c2ccccc2)nc(-c2ccccc2)c1CN(Cc1ccc2c(c1)OCO2)Cc1ccc2c(c1)OCO2	1.63% (inactive)
CC(CN1c2ccccc2Sc2ccccc21)N(C)C (stereo unspecified) [promethazine]	-0.16% (inactive)
C=CC(=O)Nc1cccc(Oc2nc(Nc3ccc(N4CCN(C)CC4)cc3OC)ncc2Cl)c1	3.52% (inactive)
Cc1onc(-c2ccccc2Cl)c1C(=O)N[C@@H]1C(=O)N2[C@@H]1SC(C)(C)[C@@H]2C(=O)O [cloxacillin]	-1.52% (inactive)
CCCCCCCCCCCCCCCCCCCCCCCCC(=O)O [pentacosanoic-acid]	-2.46% (inactive)

— the supplement of paper PMC13380429
